Source: the supplement of paper PMC7156485

tested on: HCC1569; assay: H1.0 immunofluorescence intensity relative to DMSO (% of DMSO); higher = stronger H1.0 induction, active = 140 or more; details: concentration: 10 µM; 24 h
Outline: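 Cell number or H1.0 nuclear intensity appears as percent of the plate control, based on the median of replicates. Measurements came from HCC1569 and TDF cells exposed in triplicate to compounds at 10 µM for 24 h at 37 °C, then imaged in six fields per well at ×10. Positional effects were smoothed out of HCC1569 values.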
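Further: TDF is a line of transformed human dermal fibroblasts of mesenchymal origin.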

H1.0 immunofluorescence intensity, inactive:
CCC=CCC=CCC=CCC=CCC=CCCCC(=O)O 96.4
CC(C)(S)[C@H](N)C(=O)O [L-Penicillamine] 90.8
CC(C)C1C2CCC(C2)C1N.Cl (configuration not stated) 90.8
C=CCN1CCc2cc(O)c(O)cc2C(c2ccccc2)C1 (racemic) 101
O=c1sn(-c2cccc3ccccc23)c(=O)n1Cc1ccccc1 [4-benzyl-2-(1-naphthyl)-1,2,4-thiadiazolidine-3,5-dione] 98.8
C=CC(N)CCC(=O)O (racemic) 107
CCCCCCCCCCCCCCCCC(=O)O [Heptadecanoic acid] 103
Cl.NC(N)=NCCNS(=O)(=O)c1cccc2cnccc12 [HA-1004 hydrochloride] 88.4
CN(CC=CC#CC(C)(C)C)Cc1cccc2ccccc12.Cl 98.4
Cc1cn[nH]c1.Cl [4-Methylpyrazole hydrochloride] 95.4
CCCCCC=CCC=CCC=CCC1OC1CCCC(=O)O (configuration not stated) [5,6-Epoxyeicosatrienoic acid] 103
CCCCCCCCCCCCCC(=O)NC(C)C(O)c1ccccc1 [D-erythro MAPP] 94.7
Cc1onc(-c2ccccc2)c1C(=O)NC1C(=O)N2C1SC(C)(C)C2C(=O)[O-] (configuration not stated) [Oxacillin] 111
CC(Cc1ccc(O)c(O)c1)(NN)C(=O)O.O (configuration not stated) [Carbidopa.H2O] 104
O=c1onc2cnc3ccccc3n12 106
CN(C)NN=C1N=CN=C1C(N)=O [Dacarbazine] 101
OCc1ccc(-c2nn(Cc3ccccc3)c3ccccc23)o1 106
COc1ccc2c(c1)c(CC(=O)O)c(C)n2Cc1ccc(F)cc1 [1-(4-Fluorobenzyl)-5-methoxy-2-methylindole-3-acetic acid] 85.5
O=C(O)CCCCC=CCC(O)C=CC=CC=CC(O)CCCC(=O)O (configuration not stated) [20-Carboxy-leukotriene B4] 102
CCC(C)C(O)C(C)C(=O)C(C)C=C(C)CC(C)C1OC(=O)C1CC (configuration not stated) [Ebelactone B] 89.2
O=C(NOCC(O)CO)c1ccc(F)c(F)c1Nc1ccc(I)cc1F (configuration not stated) 94.6
CC(OC1OCCN(Cc2nc(=O)[nH][nH]2)C1c1ccc(F)cc1)c1cc(C(F)(F)F)cc(C(F)(F)F)c1 (configuration not stated) [Aprepitant] 107
COc1ccc(-c2cnc3c(-c4ccsc4)cnn3c2)cc1 [VEGF Receptor 2 Kinase Inhibitor IV] 109
O=C(O)C1CCCNC1 (racemic) 92.1
NCC1OC(OC2C(CO)OC(OC3C(O)C(N)CC(N)C3OC3OC(CN)C(O)C(O)C3N)C2O)C(N)C(O)C1O (configuration not stated) [Neomycin] 91.8
CNCC(O)c1ccc(O)c(O)c1.O=C(O)C(O)C(O)C(=O)O (single isomer, unassigned; (-)) [(-)-Epinephrine bitartrate] 82.3
CCCCCCC=CCCCCCCCC(=O)O [9(E)-Hexadecenoic acid] 105
